NPC1 prom act – NPC1 promoter activation; Huh7 NPC1 promoter luciferase reporter, 24 h; Potency, µM (series often up to 9.22 µM), for inactives: at the top dose activation, usual class: activators; 320,000 tested, 2.4% active; AID 485313; further: % of control where 0% means no effect; nearly all actives have a fitted effect of over 60% in size
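Luminescence read-out of NPC1 promoter-driven luciferase in stably transfected Huh7 cells; compounds delivered in DMSO and left 24 h at 37C, 5% CO2, qHTS titration format.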
SMN2 splice enh – enhancers of SMN2 splice variant expression; HEK293 SMN2-luciferase splicing reporter, luminescence, 30-36 h; Potency, µM (highest dose often 46.1 µM), without a hit: at the highest dose activity change, positive = activation, most hits filed as activators; 210,000 tested, 2.8% active; AID 1458; further: % of control where 0% means no effect; nearly all actives have a fitted effect of over 55% in size
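HEK293 cells carry an SMN2 minigene-luciferase reporter in which exon 7 inclusion puts luciferase in frame. Cells were seeded at 2000 cells/well, attached for 10-12 hours, then exposed to compounds for 30-36 hours at 37C before ONE-Glo luminescence.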
Rab9 promoter act – Rab9 promoter activation | Huh7 Rab9 promoter-luciferase reporter, luminescence, 24 h | Potency, µM (highest dose often 9.22 µM), for inactives: top-dose activation, negative = inhibition, hits mostly activators | 320,000 tested, 2.8% active | AID 485297; further: % of control where 0% means no effect; nearly all actives have a fitted effect of over 60% in size
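Cell-based reporter: Huh7 stable for Rab9 promoter-driven luciferase, plated in reduced-serum medium with 10% FBS at 1500 cells/well, compound-treated 24 h at 37 °C, luminescence read after 10 min reagent.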
FLuc modulator – counter-screen for miR-21 project: firefly luciferase inhibitors or activators; P08659; purified FLuc, Km substrates, luminescence inhibition; Potency, µM (titrated, usually from 57.5 µM), without a hit: at the highest dose activity change, negative = inhibition, hits mostly inhibitors; 360,000 tested, 6.9% active;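 further: plate controls were vehicle for no effect and reference inhibitor for full effect; nearly all actives have a fitted effect of over 55% in size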
Target sequence (P08659 whole entry, looked up): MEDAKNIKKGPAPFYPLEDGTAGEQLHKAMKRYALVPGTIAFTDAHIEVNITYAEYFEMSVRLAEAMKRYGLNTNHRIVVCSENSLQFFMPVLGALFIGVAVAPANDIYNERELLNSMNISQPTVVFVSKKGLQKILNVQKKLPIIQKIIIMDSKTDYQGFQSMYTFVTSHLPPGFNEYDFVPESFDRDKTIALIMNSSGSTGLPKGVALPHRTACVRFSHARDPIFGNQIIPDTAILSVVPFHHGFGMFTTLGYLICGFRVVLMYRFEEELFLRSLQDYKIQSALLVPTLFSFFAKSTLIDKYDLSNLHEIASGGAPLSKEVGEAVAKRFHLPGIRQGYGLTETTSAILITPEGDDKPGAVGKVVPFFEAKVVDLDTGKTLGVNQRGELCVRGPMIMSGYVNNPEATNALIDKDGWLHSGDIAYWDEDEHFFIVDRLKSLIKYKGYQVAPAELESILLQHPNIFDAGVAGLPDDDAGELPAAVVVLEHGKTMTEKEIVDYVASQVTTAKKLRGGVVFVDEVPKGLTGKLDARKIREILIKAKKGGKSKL
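Purified P. pyralis luciferase, 10 nM final, with Km-level 10 uM D-luciferin and 10 uM ATP in 50 mM Tris acetate pH 7.5, 10 mM Mg acetate, 0.01% Tween-20, 0.05% BSA; 6-point qHTS titration about 60 µM downward; luminescence read.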
Luc counter – blocks Kinase-Glo luciferase, a counter-screen artifact; Q27757; Kinase-Glo luciferase, ATP luminescence, 8 min; Potency, µM (series often up to 38.3 µM), for the others: top-dose activity change, negative = inhibition, most hits filed as inhibitors; 200,000 tested, 0.28% active; further: on the % scale 0 is the no-effect control and ±100 the full control effect; nearly all actives have a fitted effect of over 60% in size
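Light output from Kinase-Glo luciferase with luciferin and 10 uM ATP in 50 mM imidazole pH 7.2, KCl, MgCl2, Tween 20, BSA; compound pin-delivered, 8-min ambient incubation, then luminescence read.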
ELG1 genotox – induces genotoxicity in HEK293T cells with luciferase-tagged ELG1 | HEK293T ELG1-luciferase reporter, luminescence, 16 h | Potency, µM (doses to about 46 µM), for the others: top-dose activity change, positive = activation, hits mostly activators | 330,000 tested, 1.3% active; further: % of control where 0% means no effect; nearly all actives have a fitted effect of over 60% in size
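Genotoxicity was scored as increased ELG1-luciferase reporter signal, measured by ONE-Glo luminescence (30 min, room temperature). Compound or vehicle exposure of the HEK293T reporter cells lasted 16 hr at 37°C.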
* marks the source's active call; other numbers are inactive results; ? = inconclusive; nt = not tested or not shown; [ ] = another dose, or the depositor's remark. Sampled rows, rich in hits. Any-hit rate of the full collection: about 7.3%. The call rests on the fitted dose curve; in most records, active means well fitted curve in the direction sought with a large enough effect; inconclusive means small, poorly fitted or top-dose-only effect, or another doubt; inactive means no such curve, though single readings can be large; an effect the other way counts as inactive or inconclusive. Potency means the concentration at half of the fitted maximal effect.

SMILES	NPC1 prom act	SMN2 splice enh	Rab9 promoter act	FLuc modulator	Luc counter	ELG1 genotox
COc1ccc(CNC(=O)Cc2csc3nc(-c4ccc(F)cc4)cn23)cc1	nt	nt	nt	-3%	nt	nt
COc1ccc(C=Nc2c(O)ccc3ccccc23)cc1OC	nt	?	nt	nt	-2%[7.66 µM]	nt
c1ccc(-c2cnc(-c3ccc(-c4ncc(-c5ccccc5)o4)cc3)o2)cc1	nt	21%[9.22 µM]	nt	nt	-3%[7.66 µM]	nt
O=C(Cn1cc(S(=O)(=O)Cc2ccccc2Cl)c2ccccc21)Nc1cccc(C(F)(F)F)c1	nt	nt	nt	-5%	nt	nt
CCOc1ccc(Cn2c(CNS(=O)(=O)c3cccs3)nc3cccnc32)cc1	nt	nt	nt	7%	nt	nt
CCCCN(CC)CCNC(=O)C1CCN(c2nnc(C)c3c(C)n(-c4ccc(C)cc4)nc23)CC1	nt	nt	nt	2%	nt	nt
O=C(O)Cc1ccc(NC(=O)c2cccc(NC(=O)c3ccco3)c2)cc1	-3%	nt	-2%	17µM*	nt	4%
CCOc1ccccc1N1CCN(S(=O)(=O)c2cc(C)ccc2OC)CC1	?	nt	2.5µM*	17µM*	-4%	?
Cc1c2cnn(CC(=O)N3CCN(c4ccccc4)CC3)c(=O)c2c(C)n1Cc1ccc(F)cc1	nt	-10%	nt	?	nt	nt
Cc1ccc(C2N3CC4(C)CN2CC(c2ccccc2)(C3)C4=O)cc1 (stereo not given)	nt	5%	nt	5%	nt	nt
COc1nc(-c2ccccc2)ccc1-c1noc(-c2ccc(F)cc2)n1	0%	12%	11%	4%	-2%	-1%
COc1ccc(OC)c(Cc2nnc(CCC(=O)N3CCCCC3c3nccs3)o2)c1 (stereo not given)	?	nt	3.5µM*	24µM*	0%	?
O=C(O/N=C1/CCCc2occc21)c1ccc(F)cc1	-5%	0%	2%	1.9µM*	?	-1%
Cc1ccc(NC(=O)N/C=C/c2ccco2)cc1	2.8µM*	14µM*	2.8µM*	?	3%	?
COc1ccc(Cl)cc1NC(=S)N1CCCC1	4%	4%	-1%	0%	0%	-1%
O=C(O)c1ccc(NC(=O)c2cn(-c3ccccc3)nc2-c2cccc(Cl)c2)cc1	-6%	nt	-1%	3.8µM*	nt	-1%
CCN(CC)c1ccc(NC(=O)C2CCN(S(=O)(=O)c3cnc[nH]3)CC2)c(C)c1	nt	-1%	nt	-8%	nt	nt
O=C(OCc1nnc(-c2ccccc2)o1)c1ccc2ccccc2n1	-2%	-8%	13%	?	-1%	?
O=C(NCc1cccs1)Nc1ccc(Cl)cc1	?	10µM*	?	?	-1%	11%
CCCOc1ccccc1-c1nc2c([nH]1)c(=O)[nH]c(=O)n2C	-1%	28µM*	-1%	7%	2%	?
O=C(CCN1C(=O)c2ccccc2C1=O)Nc1ccc(-c2nc3ccccc3o2)cc1	2.2µM*	8.9µM*	1.4µM*	2%	-2%	1.5µM*
C=CCNc1nc(-c2ccc(Cl)cc2)cs1	2.8µM*	25µM*	2µM*	1.3µM*	-2%	18%
CC(C)c1ccc(NC(=O)CSc2ncccc2C(=O)Oc2cccc([N+](=O)[O-])c2)cc1	4µM*	10µM*	4.5µM*	?	-2%	16µM*
COC(=O)c1cccc(NC(=O)Nc2ccccc2OC)c1	16%	nt	?	12µM*	nt	?
COc1cc(OC)cc(-c2cc3nc(C)c(CCC(=O)NC(C)CCc4ccco4)c(C)n3n2)c1 (stereo not given)	-4%	-16%	7%	1%	1%	-23%
SMILES	NPC1 prom act	SMN2 splice enh	Rab9 promoter act	FLuc modulator	Luc counter	ELG1 genotox
CC(C)(C)c1ccc(OCc2cnc(Cl)s2)cc1	17%	3%	?	13µM*	-7%	?
N#Cc1nc(-c2ccc(Cl)cc2)oc1NCc1ccco1	?	?	?	1%[2.3 µM]	4%	?
COc1ccccc1-c1noc(CSc2nnc(Cc3ccccc3)n2-c2ccc(C)c(C)c2)n1	nt	2%	nt	-21%	nt	nt
O=C(/C=C/c1cccc(Cl)c1)NCCc1ccccc1	1%	15%	-6%	?	5%	?
COC(=O)c1ccc2nc(-c3ccc4c(c3)OCO4)cn2c1	0.22µM*	nt	0.1µM*	0.3µM*	?	?
CC(C)(C)Nc1oc(-c2ccccc2)nc1-c1cccc2ccccc12	nt	0%	nt	nt	1%	nt
O=C(O)c1ccnc2c(O)cccc12	26%	nt	?	-3%	nt	nt
COCCCNC(=O)c1ccc(-c2nc(CS(=O)(=O)c3ccc(C)cc3)c(C)o2)cc1	nt	nt	nt	-2%	nt	nt
Cc1cc(F)ccc1NC(=O)C1CCCN(S(=O)(=O)c2ccc3c(c2)CCCC(=O)N3)C1 (stereo not given)	nt	nt	nt	-5%	nt	nt
CN1CCc2c(cc(O)c(O)c2Cl)C(c2cccc(Cl)c2)C1 (stereo not given)	nt	-1%	nt	nt	-1%	nt
O=c1[nH]c2ccccc2nc1/C=C/c1ccccc1	4µM*	nt	1.8µM*	1.9µM*	nt	?
Cc1cccc2nc(C(=O)Nc3cccc(C(=O)NC4CC4)c3)cn12	?	nt	3.2µM*	2.4µM*	nt	11%
C/C(=N\NC(=O)c1cc(-c2cccc(OC(C)C)c2)nc2ccccc12)c1cccnc1	24%	nt	?	0.6µM*	nt	3%
O=C(CN1CCOCC1)NCCNC(=O)CN1CCOCC1	-2%	13µM*	-2%	-1%	1%	-1%
COc1ccc(CNC(=O)Cc2c(C)c3c(cc(C)c4c(C)c(C)oc43)oc2=O)cc1	nt	4%	nt	-1%	nt	nt
CC#CCN1c2ccccc2[C@]23C[C@@H](C(=O)OC)N(C(=O)c4cccs4)C2=NC(C(=O)OC)=C(C(=O)OC)[C@H]13	nt	-7%[9.22 µM]	nt	nt	-3%[7.66 µM]	nt
CCc1nnc(NC(=O)c2ccc3c(c2)C(=O)N(C(C)(C)C)C3=O)s1	3.5µM*	?	3.2µM*	2.7µM*	1%	?
COc1ccccc1Nc1nc(C2(C)CCC(=O)O2)cs1 (stereo not given)	16%	14%	22%	15µM*	1%	8%
COC(=O)c1c(-c2ccc(F)cc2)csc1NC(=O)c1ccco1	?	-1%	2.2µM*	7.6µM*	-10%	18%
COc1ccc2c(c1)CCc1c(C(=O)N3CCCCCC3)noc1-2	1.6µM*	?	2.8µM*	7.6µM*	-1%	?
Clc1ccccc1N=C1NN=C(c2cccs2)CS1	3.2µM*	8.9µM*	2µM*	12µM*	-14%	?
COc1cccc(Cn2cc(C)cc(NC(=O)NCc3ccccc3)c2=O)c1	15%	nt	18%	2.1µM*	nt	4%
C=CCn1c(SCc2ccc(C(=O)Nc3nccs3)cc2)nnc1-c1ccc(C)c(Cl)c1	1%	-97%	-1%	11µM*	-3%	-14%
C[C@@H]1CC[C@]2(C(=O)O)CC[C@]3(C)C(=CCC4[C@@]5(C)C[C@@H](O)[C@H](O)[C@@](C)(CO)C5[C@H](O)C[C@]43C)C2[C@H]1C (stereo not given in full)	nt	nt	nt	nt	0%[39.9 µM]	nt
Cc1ccc(OCCCCn2c(-c3ccc(Cl)cc3)nc3ccccc3c2=O)cc1	nt	-19%	nt	-1%	nt	nt
COC(=O)c1cc(Nc2cc(C)nc3ncnn23)cc(C(=O)OC)c1	-1%	9%	-1%	5%	-2%	2%
